In PubChem BioAssay (NCATS):
Inconclusive results are not listed. Active and inactive are the calls of the source. Unless noted, calls follow the shape of the dose curve; as a rule, active = well fitted curve in the direction sought with a large enough effect; inconclusive = small, poorly fitted or top-dose-only effect, or another doubt; inactive = no such curve, though single readings can be large; an effect the other way counts as inactive or inconclusive.

Assays:
[1] = target: Glutathione peroxidase 1 (Homo sapiens) (UniProt P07203); assay: Primary qHTS Assay for Inhibitors of Recombinant Selenoprotein Glutathione Peroxidase 1 (GPX1) (AID 1845191); also: nearly all actives have a fitted effect of over 65% in size
Glutathione peroxidase 1 (Homo sapiens), sequence (P07203 whole entry, looked up): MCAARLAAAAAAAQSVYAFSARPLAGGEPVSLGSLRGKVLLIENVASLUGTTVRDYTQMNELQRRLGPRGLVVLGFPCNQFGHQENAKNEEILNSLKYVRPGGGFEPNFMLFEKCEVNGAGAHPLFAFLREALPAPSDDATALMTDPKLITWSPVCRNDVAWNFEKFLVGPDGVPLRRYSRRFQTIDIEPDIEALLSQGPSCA
Method in brief: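 10 nM GPX1 + cpd, 30 min RT; start w/ 1 mM GSH, 0.5 mM cumene hydroperoxide, 0.5 mM NADPH, 100 nM GR, 0.01% BSA; buffer 50 mM Tris-HCl pH 7.5, 2 mM EDTA, 150 mM NaCl; Fl 340/450, 0 & 15 min.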

[2] = target: Phospholipid hydroperoxide glutathione peroxidase GPX4 (Homo sapiens) (UniProt P36969); assay: Primary qHTS Assay for Inhibitors of Recombinant Selenoprotein Glutathione Peroxidase 4 (GPX4) (AID 1845192); also: nearly all actives have a fitted effect of over 65% in size; as to activity change, negative = inhibition: series mostly up to about 50 µM; % is scaled to controls: 0 for no effect and ±100 for the full control effect
Phospholipid hydroperoxide glutathione peroxidase GPX4 (Homo sapiens), sequence (P36969 whole entry, looked up): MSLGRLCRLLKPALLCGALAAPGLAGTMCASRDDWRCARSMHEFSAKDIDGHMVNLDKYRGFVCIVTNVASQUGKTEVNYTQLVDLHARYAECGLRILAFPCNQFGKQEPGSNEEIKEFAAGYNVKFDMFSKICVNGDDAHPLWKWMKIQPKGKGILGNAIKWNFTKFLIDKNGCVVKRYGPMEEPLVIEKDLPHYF
Method in brief: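 NADPH consumption, followed by fluorescence at 340/450 nm between 0 and 15 min, reports GPX4 activity via coupled glutathione reductase (100 nM). Enzyme 200 nM was pre-exposed to compound 30 min; 0.5 mM cumene hydroperoxide and 1 mM GSH served as substrates.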

[3] = target: Luciferin 4-monooxygenase (Photinus pyralis) (UniProt P08659); assay: Primary firefly luciferase (FLuc) qHTS assay for identification of artifact compounds. (AID 1845220); also: nearly all actives have a fitted effect of over 60% in size;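 as to activity change, negative = inhibition: series mostly up to about 54 µM; plate controls were DMSO vehicle for no effect and no enzyme for full effect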
Method in brief: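 FLuc 10 nM; luciferin 10 uM; ATP 10 uM; Tris-acetate pH 7.6, Mg-acetate 10 mM; 15 min RT preincubation; 5 min reaction; luminescence.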

[4] = Primary fluorescence-based thiol-reactive (MSTI) qHTS assay for identification of artifact compounds. (AID 1845221);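 also: series mostly up to about 54 µM; thiol-reactive compounds lower the probe fluorescence signal; nearly all actives have a fitted effect of over 65% in size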
Method in brief: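 In PBS pH 7.4 with 2% DMSO, each compound met 4 uM MSTI for one hour at ambient temperature, shielded from light, before fluorescence detection.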

[5] = Primary redox qHTS assay for identification of artifact compounds. (AID 1845223)
Method in brief: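 Amplex Red (25 uM) and HRP (250 mU/mL) in HBSS, with compounds for 15 min, then 250 uM DTT for 30 min, room temperature, dark. Fluorescence 525/598 nm read; normalized to DMSO and 10 uM DA3003; Hill fit.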

[6] = Quantitative High-Throughput drug screen in 47 multiple myeloma cell lines against the NCATS MIPE library collection: FR4_PLB cell viability assay (AID 1918924; also: nearly all actives have a fitted effect of over 35% in size; also: potency is read from the fitted curve at half-maximal effect)
Method in brief: (§1)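 Primary qHTS used for cherry-picking: cells at 500/well, library compounds for 48 h (37C, 5% CO2), luminescent ATP assay.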

[7] = Quantitative High-Throughput drug screen in 47 multiple myeloma cell lines against the NCATS MIPE library collection: Delta47_JCRB cell viability assay (AID 1918925; also: nearly all actives have a fitted effect of over 45% in size; also: potency is read from the fitted curve at half-maximal effect)
Method in brief: (§2)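 Myeloma cells (500 per well) were exposed to MIPE 4.0 compounds by pin transfer and incubated 48 hours at 37C, 5% CO2. Viability was read as ATP by CellTiter-Glo luminescence, normalised to DMSO (100%) and media-only (0%) wells.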

[8] = Quantitative High-Throughput drug screen in 47 multiple myeloma cell lines against the NCATS MIPE library collection: EJM_DSMZ cell viability assay (AID 1918926; also: nearly all actives have a fitted effect of over 30% in size; also: potency is read from the fitted curve at half-maximal effect)
Method in brief: as §2

[9] = Quantitative High-Throughput drug screen in 47 multiple myeloma cell lines against the NCATS MIPE library collection: AMO1_DSMZ cell viability assay (AID 1918927; also: nearly all actives have a fitted effect of over 30% in size; also: potency is read from the fitted curve at half-maximal effect)
Method in brief: as §2

[10] = Quantitative High-Throughput drug screen in 47 multiple myeloma cell lines against the NCATS MIPE library collection: ARP1_JJKsccF8 cell viability assay (AID 1918928; also: nearly all actives have a fitted effect of over 40% in size; also: potency is read from the fitted curve at half-maximal effect)
Method in brief: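 Luminescence from CellTiter-Glo, taken after 5 min at room temperature, reports cellular ATP as viability. Cells (500 per well) had been treated 48 h at 37 °C with MIPE 4.0 compounds, scaled between DMSO and medium-only controls.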

[11] = Quantitative High-Throughput drug screen in 47 multiple myeloma cell lines against the NCATS MIPE library collection: ARD_JJKsccE7 cell viability assay (AID 1918929; also: potency is read from the fitted curve at half-maximal effect)
Method in brief: as §2

[12] = Quantitative High-Throughput drug screen in 47 multiple myeloma cell lines against the NCATS MIPE library collection: Karpas620_DSMZ cell viability assay (AID 1918959); also: nearly all actives have a fitted effect of over 30% in size; also: potency is read from the fitted curve at half-maximal effect
Method in brief: as §1

[13] = target: Phenylethanolamine N-methyltransferase (Homo sapiens) (UniProt P11086); assay: Confirmatory Screen for Target Class Profiling of Small Molecule Inhibitors of Methyltransferases (AID 1745852); settings: MTase-Glo luminescence, SAH detection, recombinant enzyme; measured here: PNMT max response; stronger effect = lower value
Phenylethanolamine N-methyltransferase (Homo sapiens), sequence (P11086 whole entry, looked up): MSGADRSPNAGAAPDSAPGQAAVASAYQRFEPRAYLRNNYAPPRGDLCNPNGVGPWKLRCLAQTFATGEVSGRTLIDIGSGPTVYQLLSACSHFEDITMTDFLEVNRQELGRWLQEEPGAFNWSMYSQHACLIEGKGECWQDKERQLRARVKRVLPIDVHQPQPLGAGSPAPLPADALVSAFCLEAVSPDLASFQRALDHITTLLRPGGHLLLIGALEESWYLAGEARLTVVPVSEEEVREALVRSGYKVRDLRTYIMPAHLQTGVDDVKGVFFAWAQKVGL

[14] = Viability counterscreen for antagonist of constitutive androstane receptor (CAR) against the NCATS DSHEA and TCM libraries (AID 1794837);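 also: compound exposure lasted 24 h before viability reading; 0% is about no effect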
Method in brief: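 Cell viability, CellTiter-Fluor, Ex/Em 405/540 nm, 1 h at 37C. HepG2-CYP2B6-hCAR, 2,500 cells/well; cpds + CITCO 48 uM final (antagonist mode), 24 h, 37C/5% CO2.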

[15] = target: Nuclear receptor subfamily 1 group I member 3 (Homo sapiens) (UniProt Q14994); assay: Primary qHTS for agonist of constitutive androstane receptor (CAR) against the NCATS DSHEA and TCM libraries (AID 1794839);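 also: HepG2 cells expressing human CAR with a CYP2B6 reporter plus PK11195 antagonist; 0% is about no effect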
Nuclear receptor subfamily 1 group I member 3 (Homo sapiens), sequence (Q14994 whole entry, looked up): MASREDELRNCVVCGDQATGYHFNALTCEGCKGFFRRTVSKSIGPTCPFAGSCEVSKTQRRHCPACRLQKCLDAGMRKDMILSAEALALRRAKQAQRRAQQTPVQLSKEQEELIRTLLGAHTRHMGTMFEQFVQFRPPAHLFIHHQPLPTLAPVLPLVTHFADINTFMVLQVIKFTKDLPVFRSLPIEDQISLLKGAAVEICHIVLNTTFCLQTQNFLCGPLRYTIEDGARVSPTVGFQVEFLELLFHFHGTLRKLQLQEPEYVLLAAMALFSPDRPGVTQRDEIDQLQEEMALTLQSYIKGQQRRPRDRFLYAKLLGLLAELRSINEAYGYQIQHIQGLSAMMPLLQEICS
Method in brief: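 Luminescence from ONE-Glo luciferase was the agonist read-out in HepG2-CYP2B6-hCAR cells exposed 24 h to test substances. Wells also held the CAR antagonist PK11195 at 0.75 µM final. Viability was by CellTiter-Fluor fluorescence.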

[16] = HepG2 viability counterscreen (readout 2: ATP content) against the NCATS DSHEA and TCM libraries (AID 1794840); also: 0% is about no effect
Method in brief: (§3)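 1,000 HepG2 cells/well, 4 h attach; compounds ~24 h, 37C/5% CO2. Readout 1: GF-AFC 25 uM final, 30 min, fluorescence 380/510 nm. Readout 2: CellTiter-Glo, 30 min RT, luminescence.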

[17] = HepG2 viability counterscreen (readout 1: protease activity) against the NCATS DSHEA and TCM libraries (AID 1794841);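 also: cells exposed to compounds for about 24 h before the protease read; 0% is about no effect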
Method in brief: as §3

[18] = NCATS anti-infectives library activity on the primary C. elegans qHTS viability assay (AID 1745855; calls by dose curve; also: potency is read from the fitted curve at half-maximal effect)
Method in brief: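 Viability is taken from GFP fluorescence of PE254-GFP-FLuc C. elegans imaged by laser cytometry over 7 days. Ten L1 worms per well grow at 21 °C on TOP10 E. coli capsules with titrated compound; levamisole marks toxicity.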

[19] = test system: Nanoluciferase (engineered Oplophorus gracilirostris luciferase); assay: Primary Nanoluciferase (NLuc) qHTS assay for identification of artifact compounds. (AID 1845222);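 also: NLuc secreted into diluted conditioned medium of S16 cells; series mostly up to about 54 µM; 0% = DMSO and -100% = no enzyme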
Method in brief: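 NLuc from S16 cell medium (1:55) plus test compounds, 15 min, room temperature. Luminescence after Nano-Glo (1:100) addition, 5 min.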

[20] = Viability counterscreen for agonist of constitutive androstane receptor (CAR) against the NCATS DSHEA and TCM libraries (AID 1794838); also: 0% is about no effect
Method in brief: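 Viability by CellTiter-Fluor fluorescence, 405/540 nm, after 1 h at 37C. HepG2-CYP2B6-hCAR cells were exposed 24 h to test substances in presence of 0.75 uM PK11195 (final).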

C=CC(=O)Nc1ccc2ncnc(Nc3ccc(OCc4cccc(F)c4)c(Cl)c3)c2c1
active: Potency [6] 6.62 µM | Potency [7] 0.187 µM | Potency [8] 5.26 µM | Potency [9] 0.0209 µM | Potency [10] 0.296 µM | Potency [11] 0.0418 µM | Potency [12] 0.0418 µM
inactive: Potency [1] | Potency [2] | Potency [3] | Potency [4] | Potency [5]

COc1cc2c(Nc3ccc(Cl)c(Cl)c3F)ncnc2cc1OCC1C[C@@H]2CN(C)C[C@H]2C1
active: Potency [6] 14.8 µM | Potency [7] 2.35 µM | Potency [8] 2.96 µM | Potency [9] 8.33 µM | Potency [10] 8.33 µM | Potency [11] 13.2 µM | Potency [12] 4.18 µM
-68.7%: activity [13]

C=C(C)[C@@H]1CC[C@]2(C(=O)O)CC[C@]3(C)[C@H](CC[C@@H]4[C@@]5(C)CC[C@H](O)C(C)(C)[C@@H]5CC[C@]43C)[C@@H]12
inactive: outcome [14] | outcome [15] | outcome [16] | outcome [17] | Potency [1] | Potency [2] | Potency [6] | Potency [7] | Potency [8] | Potency [10] | Potency [11] | Potency [12]

C[C@H](NC(=O)[C@@H](O)c1cc(F)cc(F)c1)C(=O)N[C@@H]1C(=O)N(C)c2ccccc2-c2ccccc21
active: Potency [18] 0.365 µM
inactive: Potency [1] | Potency [2] | Potency [6] | Potency [8] | Potency [10] | Potency [11] | Potency [12]

c1ccc2c(Oc3nc(Nc4ccc(N5CCOCC5)cc4)c4ncn(C5CCCCC5)c4n3)cccc2c1
-3.02%: activity [13]
active: Potency [9] 9.35 µM
inactive: Potency [1] | Potency [3] | outcome [19] | Potency [5] | Potency [6] | Potency [12]

C[C@@H](Cc1cc2c(c(C(N)=O)c1)N(CCCO)CC2)NCCOc1ccccc1OCC(F)(F)F
inactive: Potency [1] | Potency [2] | Potency [3] | Potency [4] | outcome [19] | Potency [5] | Potency [6] | Potency [8] | Potency [9] | Potency [10]
active: Potency [7] 11.8 µM

C[C@@]12C[C@@]3(O)O[C@@H](O1)[C@]1(COC(=O)c4ccccc4)[C@@H]3C[C@@]12O[C@@H]1O[C@H](CO)[C@@H](O)[C@H](O)[C@@H]1O
inactive: outcome [14] | outcome [20] | outcome [15] | outcome [16] | outcome [17] | Potency [6] | Potency [8] | Potency [9] | Potency [11]

CN(C)CC(=O)N1CCC(c2ccc(NC(=O)c3ncc(C#N)[nH]3)c(C3=CCCCC3)c2)CC1
inactive: Potency [1] | Potency [2] | Potency [3] | Potency [4] | outcome [19] | Potency [5] | Potency [6] | Potency [10]
active: Potency [7] 18.7 µM | Potency [8] 18.7 µM | Potency [9] 7.43 µM | Potency [11] 3.32 µM

O=C1CSC(=O)N1C(CCc1ccncc1)COc1ccc(-c2cccc([N+](=O)[O-])c2)cc1 (stereo unspecified)
active: Potency [6] 18.7 µM | Potency [7] 4.18 µM | Potency [8] 0.935 µM | Potency [10] 3.32 µM
inactive: Potency [1] | Potency [2] | Potency [9] | Potency [11]

Cc1cnc(NC(=O)Nc2cc(Br)c(C)cc2OC[C@@H]2CNCCO2)cn1
inactive: Potency [1] | Potency [2]
active: Potency [6] 0.59 µM | Potency [7] 5.26 µM | Potency [8] 3.72 µM | Potency [10] 13.2 µM | Potency [11] 1.18 µM

CN(C)CCN1C(=O)c2cccc3cc(N)cc(c23)C1=O
inactive: Potency [1] | Potency [2]
active: Potency [6] 23.5 µM | Potency [7] 11.8 µM | Potency [8] 23.5 µM | Potency [9] 4.18 µM | Potency [10] 20.9 µM | Potency [12] 26.4 µM

CCC(C(=O)O)C1CCC(C)C(C(C)C(O)C(C)C(=O)C(CC)C2OC3(C=CC(O)[C@@]4(CC[C@](C)(C5CC[C@@](O)(CC)C(C)O5)O4)O3)C(C)CC2C)O1 (stereo partly specified)
inactive: Potency [1] | Potency [2]
active: Potency [6] 16.6 µM | Potency [7] 4.69 µM | Potency [8] 5.9 µM | Potency [9] 0.132 µM | Potency [10] 1.87 µM | Potency [11] 0.209 µM

COc1cc2c(cc1OC)[C@@H]1C(=O)c3ccc4c(c3O[C@@H]1CO2)C=CC(C)(C)O4
inactive: Potency [1] | Potency [2]
active: Potency [6] 4.18 µM | Potency [7] 0.0105 µM | Potency [8] 8.33 µM | Potency [9] 0.0935 µM | Potency [10] 0.059 µM | Potency [11] 0.0235 µM | Potency [12] 0.0332 µM

CC(C)c1cnn2c(NCc3ccccc3)cc(NCCCCCCN)nc12
inactive: Potency [1] | Potency [2]
active: Potency [6] 18.7 µM | Potency [8] 13.2 µM | Potency [9] 23.5 µM | Potency [10] 16.6 µM | Potency [11] 20.9 µM

CCn1c(=O)c2c(nc(C=Cc3ccc(OC)c(OC)c3)n2C)n(CC)c1=O
inactive: Potency [1] | Potency [2] | Potency [6] | Potency [7] | Potency [10] | Potency [12]

NC[C@H]1O[C@H](O[C@H]2[C@@H](O)[C@@H](O[C@H]3O[C@H](CO)[C@@H](O)[C@H](N)[C@@H]3O)[C@H](N)C[C@@H]2N)[C@H](N)C[C@H]1O
inactive: outcome [1] inactive [at 9.52 µM] | activity change, negative = inhibition [2] -9.51% [at 9.73 µM] | Potency [6] | Potency [7] | Potency [8] | Potency [9] | Potency [10] | Potency [11] | Potency [12]

Cn1cc(CNCC2CCN(c3ncc(C(=O)NO)cn3)CC2)c2ccccc21
inactive: Potency [1] | Potency [2]
active: Potency [6] 0.0264 µM | Potency [7] 0.0743 µM | Potency [8] 0.0526 µM | Potency [9] 0.0526 µM | Potency [10] 0.0166 µM | Potency [11] 0.0526 µM | Potency [12] 0.105 µM
